In all, about 360,000 compounds went through this assay and about 25,000 (6.9%) were called active. Inconclusive results (about 9%) are left out. Calls come from the whole dose curve; as a rule, active = well fitted inhibition curve with a large enough effect; inconclusive = small, poorly fitted or top-dose-only effect; inactive = flat fitted curve, though single readings scatter. Only a selection was taken, and actives are over-represented in it overall.
biological target: Luciferin 4-monooxygenase (Photinus pyralis) (UniProt P08659); assay: qHTS profiling assay for firefly luciferase inhibitor/activator using purifed enzyme and Km concentrations of substrates (counterscreen for miR-21 project); conditions: purified FLuc, luminescence inhibition; series mostly up to 57.5 µM; activity change, negative = inhibition: at the top concentration; note: nearly all actives have a fitted effect of over 55% in size;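 for activity change, negative = inhibition: plate controls were vehicle for no effect and reference inhibitor for full effect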
Sequence (P08659 whole entry, looked up): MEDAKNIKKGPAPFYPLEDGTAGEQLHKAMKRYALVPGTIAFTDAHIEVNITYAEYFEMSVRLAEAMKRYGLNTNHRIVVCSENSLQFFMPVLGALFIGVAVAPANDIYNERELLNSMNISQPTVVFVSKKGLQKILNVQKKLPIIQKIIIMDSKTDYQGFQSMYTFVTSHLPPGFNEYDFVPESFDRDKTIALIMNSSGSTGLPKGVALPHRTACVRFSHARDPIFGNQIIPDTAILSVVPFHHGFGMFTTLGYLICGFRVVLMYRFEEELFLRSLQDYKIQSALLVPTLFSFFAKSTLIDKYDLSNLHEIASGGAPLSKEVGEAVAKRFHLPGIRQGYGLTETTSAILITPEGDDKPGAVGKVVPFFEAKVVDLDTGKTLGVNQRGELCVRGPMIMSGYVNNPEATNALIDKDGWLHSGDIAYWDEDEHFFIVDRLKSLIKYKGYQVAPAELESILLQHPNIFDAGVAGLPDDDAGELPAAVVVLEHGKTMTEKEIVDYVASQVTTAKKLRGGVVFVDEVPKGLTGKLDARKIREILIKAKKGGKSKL
Procedure, shortened: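 Purified P. pyralis luciferase (10nM final) with 10uM D-luciferin and 10uM ATP (Km levels) in 50mM Tris acetate pH 7.5, 10mM Mg acetate, 0.01% Tween-20, 0.05% BSA; qHTS 6-point titration, ~60 µM downward; luminescence read.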
Potency is the fitted concentration of half-maximal effect.

Compound | activity change, negative = inhibition | Potency
CCOC(=O)c1c(N)c(C#N)nn1-c1ccccc1C(=O)OC | 4.06% (inactive) | 
CC1=CC2=NC(=O)/C(=C/c3coc4ccccc4c3=O)C(=N)N2O1 | -16.2% (inactive) | 
CSCCC(NC(=O)c1ccco1)C(=O)OCC(=O)Nc1ncc(Cl)c(C)c1Cl (stereo not given) | 3.55% (inactive) | 
COCc1cc(C)nc2sc(C(=O)NC3CCCCC3)c(N)c12 |  | 16.9 µM (active)
Cc1nc2cc(NCc3cccs3)ccc2n1C |  | 15.1 µM (active)
COc1ccc(/C=N/NC(=O)c2ccc3c(c2)OCCO3)c(OC)c1 |  | 9.53 µM (active)
Cc1cc(=O)oc2cc(NC(=O)C(C)Oc3ccccc3)ccc12 (stereo not given) | -4.58% (inactive) | 
CCOC(=O)C1=C(c2ccccc2)NC(=S)NC1c1ccc(Cl)cc1 (stereo not given) | 1.44% (inactive) | 
COc1ccc(C(=O)CSc2nccc(=O)[nH]2)cc1 | 0.943% (inactive) | 
CCOC(=O)N1CCN(C(=O)COc2ccc3oc4c(c3c2)CCCC4)CC1 | -16.5% (inactive) | 
COC(=O)c1ccc(COC(=O)CNC(=O)c2cccc(OC)c2)o1 | -18% (inactive) | 
NS(=O)(=O)c1ccc(CCNC(=O)CCCCCn2c(=O)[nH]c3ccccc3c2=O)cc1 | -7.29% (inactive) | 
Oc1ccc(-c2cccc(-c3ccc(O)cc3)c2)cc1 |  | 16.9 µM (active)
CN1CCN(S(=O)(=O)c2cccc(C(=O)Nc3sccc3C#N)c2)CC1 | -0.762% (inactive) | 
CN=C1S/C(=C\c2ccc(Sc3ccc(Cl)cc3)o2)C(=O)N1C | -3.48% (inactive) | 
COC(=O)c1cc(=O)n(-c2c(Cl)cc(C(F)(F)F)cc2Cl)[nH]1 | -0.736% (inactive) | 
O=C(c1nnc(-c2ccc(Cl)cc2)o1)C1CCCC1 |  | 5.36 µM (active)
Cc1cc(C)cc(NC(=O)C(OC(=O)c2ccc(O)cc2)c2ccccc2)c1 (stereo not given) | -0.427% (inactive) | 
COc1ccc(C(=O)NC2CC2)cc1OC1CCN(Cc2cnn(C)c2)CC1 | 4.8% (inactive) | 
O=C(CSc1nccn1-c1ccc(F)cc1)Nc1cccc2ccccc12 | -15.4% (inactive) | 
Cc1cc2c(cc1C)C(c1cccc(OC(C)C)c1)CC(=O)N2 (stereo not given) | 3.13% (inactive) | 
O=C1/C(=C/c2coc3ccc(O)cc3c2=O)SC(=S)N1c1ccccc1 | -7.68% (inactive) | 

Compound | activity change, negative = inhibition | Potency
CCCNC(=O)C(CC)n1nc(CC)n2c(cc3oc(C)cc32)c1=O (stereo not given) | -5.44% (inactive) | 
COc1ccc(C(CNC(=O)c2cc3c(s2)CCCC3)N2CCOCC2)cc1 (stereo not given) | 0.96% (inactive) | 
CC(=O)C1C(c2ccc(Cl)cc2)c2c(n[nH]c2C)CC1(C)O (stereo not given) | 3.98% (inactive) | 
COc1ccc2nc(SCc3ccccc3)nc(C)c2c1 |  | 2.69 µM (active)
CC(C)c1ccc(/C=C/C(=O)NNC(=O)c2cccnc2)cc1 |  | 12 µM (active)
CCOC(=O)C1CCCN(S(=O)(=O)c2cc(-c3cc(C)no3)ccc2OC)C1 (stereo not given) | 5% (inactive) | 
CN1CCN(CC(=O)Nc2cccc([N+](=O)[O-])c2)CC1 | 1.74% (inactive) | 
Cc1nn(CC(=O)N2CCN(c3cccc(C(F)(F)F)c3)CC2)c(=O)c2cc3sccc3n12 | -8.4% (inactive) | 
COC(=O)c1cccc(NC(=O)c2cccc(N3C(=O)CCC3=O)c2)c1 | -12.1% (inactive) | 
CC1CCCN(CC(O)COc2ccc3c(c2)OCO3)C1 (stereo not given) | 1.9% (inactive) | 
O=S(=O)(NCc1ccccc1Br)c1ccccc1Br | -13.2% (inactive) | 
O=S(=O)(/C=C/c1ccccc1)N1CCNCC1 | 0.651% (inactive) | 
OCC[C@H]1C[C@@H](O)[C@H](O)[C@@]2(OCCc3ccccc32)O1 | -0.0292% (inactive) | 
Cc1ccsc1C(=O)OCC(=O)Nc1cccc(F)c1 | -19.3% (inactive) | 
CCCNC(=O)C1CCN(c2nc3ccc(C)cc3[nH]2)CC1 | -13.2% (inactive) | 
COc1ccc(C)cc1N(CC(=O)N1CCC(C)CC1)S(=O)(=O)c1ccc(C)cc1 | -7.97% (inactive) | 
CCOC(=O)c1c(S(=O)(=O)N2CCCC(C(=O)NCc3cccc(C)c3)C2)c(C)n(C)c1C (stereo not given) | -1.83% (inactive) | 
Cc1ccc(N2C(=O)CC(NCc3ccc4c(c3)OCO4)C2=O)cc1Cl (stereo not given) | -13.1% (inactive) | 
CC(C)c1ccc(NC(=O)c2cc(S(=O)(=O)N3CCc4ccccc4C3)ccc2F)cc1 | -4.07% (inactive) | 
CC(NC(=O)c1ccc(S(=O)(=O)Nc2ccccc2)cc1)c1ccc(S(N)(=O)=O)cc1 (stereo not given) | 0.247% (inactive) | 
CCOC(=O)c1ccc(CS(=O)c2ccc(Cl)cc2)o1 (stereo not given) | 2.9% (inactive) | 
COc1ccc(CN2CCN(C(=O)c3cc(C4CC4)nn3-c3ccccc3)CC2)cc1F | -2.79% (inactive) | 

Compound | activity change, negative = inhibition | Potency
Cc1ccccc1-n1nc(C)c2c1N=C1C(Cl)=CC(Cl)=CN1C2c1ccc(C(=O)O)cc1 (stereo not given) | -8.87% (inactive) | 
O=C(Nc1ccc2c(c1)OCCO2)c1ccoc1 |  | 21.3 µM (active)
Cc1ccc(S(=O)(=O)N(C)C)cc1NC(=O)C1Cc2ccccc2CN1C(=O)c1ccco1 (stereo not given) | -1.51% (inactive) | 
CC(=O)c1ccc(S(=O)(=O)N(C)CCCC(=O)N(C)Cc2ccccc2F)cc1 | 2.93% (inactive) | 
Cc1cc([N+](=O)[O-])c(-c2ccc(/C=N/n3cnnc3)o2)cc1Cl | 0.263% (inactive) | 
COC(=O)c1ccccc1NC(=O)c1ccc(COc2ccccc2Cl)o1 | 0.735% (inactive) | 
COc1ccc(COCC(O)CN2CCC(C(N)=O)CC2)cc1 (stereo not given) | -1.2% (inactive) | 
COc1cc(/C=N/NC(=O)Cc2ccccc2)cc(OC)c1OC | -1.02% (inactive) | 
CCc1nc2nc(C)cc(Nc3ccc(F)c(Cl)c3)n2n1 | 7.42% (inactive) | 
CCCCn1c(=N)c(S(=O)(=O)c2ccccc2)cc2c(=O)n3cccc(C)c3nc21 | 2.9% (inactive) | 
Cc1cccc(C2c3[nH]c4ccccc4c3CCN2C(=O)c2cc(-c3cccn3C)n[nH]2)n1 (stereo not given) | 2.66% (inactive) | 
Cc1cnc(NC(=O)CSc2nnc(C)s2)s1 |  | inactive
C/C(=N\NC(=O)c1ccoc1C)c1ccccc1O |  | 15.1 µM (active)
COc1ccc(Br)cc1CNC(=O)c1cc(=O)[nH]c2ccc(S(=O)(=O)N3CCCC3)cc12 | -0.37% (inactive) | 
CCOC(=O)c1c(C)[nH]c(CCC(=O)NCCCN2CCN(c3cc(C)ccc3C)CC2)c1C | 1.17% (inactive) | 
Cc1ccc(S(=O)(=O)c2nc(NCCCn3ccnc3)sc2Cl)cc1 | 1.48% (inactive) | 
COc1ccc(-n2cnnc2SCC(=O)Nc2cccc(S(N)(=O)=O)c2)cc1 | 1.34% (inactive) | 
O=C(NCc1ccc2c(c1)OCO2)c1ccc(Cl)s1 | -19.5% (inactive) | 
C/C=C/c1ccc(OCCOc2ccc(C=O)cc2OC)c(OC)c1 | 11.6% (inactive) | 
CCOc1c(CNCc2ccc(C(=O)O)cc2)cccc1OC | -0.885% (inactive) | 
COc1ccccc1NC(=O)c1cc(S(=O)(=O)NCCc2ccccc2)ccc1F | -0.596% (inactive) | 
Cn1c(CC(=O)NNC(=O)c2ccccc2F)nc2ccccc21 | 2.54% (inactive) | 

Compound | activity change, negative = inhibition | Potency
COc1ccc(Br)cc1C(=O)Nc1cccc(C)c1C | 3.91% (inactive) | 
O=C(CN1CCCCCC1)Nc1c(Cl)cc(Cl)cc1Cl |  | 15.1 µM (active)
N#Cc1c(N)nc2c3c(sc(=N)c2c1N)NC(=O)CC3c1ccccc1Cl (stereo not given) | -1.08% (inactive) | 
COc1ccc(N2C(=O)NC(NS(=O)(=O)c3ccc(Cl)cc3)(C(F)(F)F)C2=O)cc1 (stereo not given) | 6.14% (inactive) | 
O=C(CN1C(=O)C2C3C=CC(C3)C2C1=O)Nc1nc(-c2ccccn2)cs1 (stereo not given) | -3.95% (inactive) | 
Nc1ncc(-c2cc3ccccc3oc2=O)s1 |  | 6.01 µM (active)
CCOc1ccc(-c2ccc(SCC(=O)N3CCOCC3)nn2)cc1 |  | 3.38 µM (active)
O=C(Nc1ccccc1N1CCCCC1)c1ccc2nccnc2c1 | -1.25% (inactive) | 
Cc1nc(Cl)cc(N/N=C/c2ccccc2)n1 |  | 16.9 µM (active)
CC(=O)OCCN(CCCn1c(-c2ccncc2)nc2ccccc21)c1nc(-c2ccc(C)cc2)cs1 | 1.22% (inactive) | 
CC(=O)N1CCCc2cc(S(=O)(=O)N3CCC(C(=O)NCc4ccc(C)cc4)CC3)ccc21 | 0.565% (inactive) | 
COc1ccc(N2CCN(C(=O)C3CCCN(C(=O)c4cc5sccc5n4C)C3)CC2)cc1 (stereo not given) | -10.7% (inactive) | 
Cc1ccc(-c2noc(-c3ccccc3C(=O)NCC3CCCO3)n2)cc1 (stereo not given) |  | 4.78 µM (active)
O=C(Nc1ccc(Br)cn1)c1ccc([N+](=O)[O-])cc1Cl |  | 13.5 µM (active)
O=C(c1cc(COc2cccc(C(F)(F)F)c2)on1)N1CCSCC1 | -0.261% (inactive) | 
COc1ccc(CNC(=O)C(=O)N2CCC3(CC2)OCCN3S(=O)(=O)c2ccc(C)cc2)cc1 | -1.75% (inactive) | 
O=C(CN1C(=O)COc2ccc(S(=O)(=O)N3CCCCCC3)cc21)N1CCN(c2cccc(C(F)(F)F)c2)CC1 | -9.19% (inactive) | 
Oc1c(Br)cccc1/C=N/Nc1c(F)c(F)c(F)c(F)c1F | -8.05% (inactive) | 
CCCc1nc2ccccc2c(=O)n1/N=C/c1ccc(O)c(O)c1 | 1.87% (inactive) | 
COc1ccc(N2CCN(C(=O)CSc3nnc4ncccn34)CC2)cc1 | 2.29% (inactive) | 
O=C(NCCC1=CCCCC1)c1ccc(-n2cncn2)cc1 |  | 15.1 µM (active)
O=C(Nc1cccc(Cl)c1)OCc1ccccn1 |  | 26.9 µM (active)

Compound | activity change, negative = inhibition | Potency
CCOC(=O)c1c(N)n(-c2cccc(C)c2C)c2nc3ccccc3nc12 | -3.45% (inactive) | 
CCCC(=O)N1c2ccc(-c3csc(N)n3)cc2CC1C (stereo not given) |  | 7.57 µM (active)
CSc1ccc(/C=N/NC(=O)c2cccc(Cl)c2)cc1 |  | 5.36 µM (active)
COc1ccc(Cl)cc1C(=O)NNC(=S)NC1CCCC1 | -0.233% (inactive) | 
CC(C)c1ccc(C2C(C(=O)c3ccco3)=C(O)C(=O)N2CC2CCCO2)cc1 (stereo not given) | -1.69% (inactive) | 
CCS(=O)(=O)c1ccc(O)c(NC(=O)COc2ccc(Cl)cc2)c1 |  | 16.9 µM (active)
O=C(COc1ccccc1Cl)N1CCCCCCC1 |  | inactive
CC(C)Cn1c(-c2ccc(S(=O)(=O)N3CCOCC3)cc2)csc1=Nc1cc(Cl)ccc1Cl | 2.36% (inactive) | 
Cc1ccc2nc(COc3cccc(NC(=O)Nc4ccc(C)c(Cl)c4)c3)cc(=O)n2c1 | -15.5% (inactive) | 
Cc1ccc(NC(=O)CN(C)C(=O)c2cccc(S(=O)(=O)N3CCCC3)c2)cc1 | 1.78% (inactive) | 
O=C(Cc1c(F)cccc1Cl)Nc1ncc([N+](=O)[O-])s1 |  | 21.3 µM (active)
COC(=O)c1ccc(/C=N/NC(=O)C(=O)N2CCCCCC2)cc1 | -1.34% (inactive) | 
Cc1ccc(Sc2cc(C(=O)c3ccccc3C(=O)O)ccc2[N+](=O)[O-])cc1 | 1.6% (inactive) | 
COc1ccc(Cl)cc1C(=O)OCC(=O)NCc1cccs1 | -0.894% (inactive) | 
COc1ccc(-c2ccc(=O)n(CC(=O)Nc3ccc(Br)cc3F)n2)cc1 | 2.74% (inactive) | 
CCCC(=O)Nc1ccc(C(=O)N/N=C/c2ccc[nH]2)cc1 | -18% (inactive) | 
CCOc1ccc2[nH]c(C(=O)N/N=C/c3cccc(OC)c3OC)cc2c1 |  | 15.1 µM (active)
Cc1occc1C(=O)Nc1cccc(Cn2cccn2)c1 | 4.82% (inactive) | 
O=C(c1cccc(Br)c1)N1CCN(C2=NS(=O)(=O)c3ccccc32)CC1 | 0.454% (inactive) | 
CCCc1cc(=O)[nH]c(SCc2cc(=O)oc3c(C)c(C)ccc23)n1 | -14.4% (inactive) | 
COc1ccccc1-c1oc2ccccc2c1C#CCCCCO | -2.19% (inactive) | 
CC(=O)Nc1cccc2c1[n+]([O-])c(C)c(C)[n+]2[O-] | -0.147% (inactive) | 

Reference: PubChem BioAssay AID588342 (National Center for Advancing Translational Sciences (NCATS), 2011)
